Rows were chosen to be rich in hits. Some 7.8% of all compounds tested hit in one or more screens of this group.
MITF inhib: inhibitors of MITF, primary screen, MITF inhibitor project, cell-based, luminescence | TRPM1 promoter luciferase, 24 h | inhibition, % (test concentration not listed) | hit rate 0.28% among 37,000; in the data active means inhibition above about 85%; inconclusive means no clear call, values can overlap the other calls; inactive means below about 68%;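 further: human melanocyte line stably carrying TRPM1 promoter luciferase reporter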
Hedgehog inh: Hedgehog pathway signaling inhibitors, primary screen, luminescence, Shh-LIGHT2 cells, Gli-luciferase; Shh-LIGHT2 Gli-luciferase reporter, 30 h; inhibition, % (test concentration not listed); hit rate 2.1% among 22,000; AID 2313, 2010;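 active means mean inhibition across valid replicates above about 65%, limit read from the data; inconclusive means mean under the limit, yet half or more replicates past it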;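 further: pathway switched on by Shh-conditioned medium diluted 1 in 25 in low serum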
NOMO-1 viab: NOMO-1 AML cell viability reduction, primary screen, STK33 inhibitor project, CellTiter-Glo luminescence; NOMO-1 AML viability, 72 h; inhibition, % (concentration not given with the values); hit rate 7.5% among 37,000; AID 2330, 2010; in the data active means inhibition above about 80%; inconclusive means no clear call, values can overlap the other calls
* = called active by the depositor; ? = inconclusive; . = no result given.

SMILES	MITF inhib	Hedgehog inh	NOMO-1 viab
C[C@H]1CN([C@@H](C)CO)C(=O)c2cc(NC(=O)Nc3ccc(C(F)(F)F)cc3)ccc2O[C@@H]1CN(C)Cc1ccc(Cl)c(Cl)c1	18	.	117*
C[C@@H]1CN([C@H](C)CO)C(=O)Cc2cc(NC(=O)Nc3ccccc3)ccc2O[C@H]1CN(C)CC1CC1	-8	-26	-14
O=C(CSc1nnc(-c2ccc(Cl)cc2)n1-c1ccc(F)cc1)Nc1ccccc1Cl	10	.	30
C[C@H]1CN([C@@H](C)CO)C(=O)Cc2cc(NC(=O)Nc3ccc(F)cc3)ccc2O[C@H]1CN(C)S(=O)(=O)c1ccc(Cl)cc1	31	13	114*
CC(C)c1ccc(NC(=O)CSc2n[nH]c(-c3ccccc3Cl)n2)cc1	-50	.	-3
CC1CCN(CC(O)COc2c(F)cc(Br)cc2F)CC1 (stereo unspecified)	0	16	2
C[C@@H]1CCCCO[C@H](CN(C)Cc2ccc(C(F)(F)F)cc2)[C@@H](C)CN([C@H](C)CO)C(=O)c2cc(NC(=O)c3ccccc3)ccc2O1	30	7	53
C[C@H](CO)N1C[C@H](C)[C@@H](CN(C)Cc2ccc(C(F)(F)F)cc2)Oc2c(NC(=O)Nc3ccc(C(F)(F)F)cc3)cccc2C1=O	14	-6	105*
Cc1ccnc(SCC(=O)c2cccc([N+](=O)[O-])c2)n1	-17	.	-5
COc1cc(-c2nnc(SCC(=O)c3ccco3)n2C)cc(OC)c1OC	3	18	4
C[C@@H]1CN([C@H](C)CO)C(=O)c2cc(NS(=O)(=O)c3ccc(Cl)cc3)ccc2O[C@H]1CN(C)Cc1ccccc1	-3	-3	10
CC(C)NC(=O)N(C)C[C@@H]1Oc2c(NC(=O)Nc3ccc(C(F)(F)F)cc3)cccc2C(=O)N([C@H](C)CO)C[C@@H]1C	27	17	117*
C[C@@H]1CCCCO[C@H](CN(C)Cc2ccccc2)[C@@H](C)CN([C@H](C)CO)C(=O)c2cc(NC(=O)Nc3ccc(F)cc3)ccc2O1	3	67*	35
C[C@@H]1CN([C@@H](C)CO)C(=O)c2cc(NC(=O)Nc3ccc(F)cc3)ccc2O[C@@H]1CN(C)Cc1ccc(C(F)(F)F)cc1	63	.	105*
C=C(C)C(=O)O[C@H]1[C@H]2C(=C)C(=O)O[C@@H]2C[C@@H](C)/C=C/C(=O)[C@](C)(O)[C@@H]1OC(C)=O	90*	-10	118*
N#CC(C(=O)c1cccs1)=C1SCCCS1	-56	-22	39
COc1ccc(S(=O)(=O)Nc2ccc(Br)c3cccnc23)c([N+](=O)[O-])c1	54	.	128*
Cc1ccc(S(=O)(=O)c2nc(-c3ccccc3)oc2NCCN2CCOCC2)cc1	1	.	-4
C[C@H](CO)N1C[C@H](C)[C@H](CN(C)CC2CCCCC2)Oc2c(NC(=O)c3ccc(-c4nccs4)cc3)cccc2C1=O	-10	7	26
C[C@@H]1CN([C@@H](C)CO)C(=O)c2cccc(NC(=O)Nc3ccccc3)c2O[C@H]1CN(C)Cc1ccc(Cl)c(Cl)c1	10	9	102*
C[C@@H]1CCCCO[C@@H](CN(C)S(=O)(=O)c2cccs2)[C@@H](C)CN([C@H](C)CO)C(=O)c2cc(NS(=O)(=O)c3ccc(Cl)cc3)ccc2O1	43	-2	86*
CS(=O)(=O)N(CC(=O)Nc1cccc([N+](=O)[O-])c1)c1ccc(Br)cc1	0	.	19
NCCOc1ccc(Cl)cc1	-35	?	111*
Cc1cccc(OCC(=O)Nc2c[nH]c(=O)[nH]c2=O)c1C	-24	.	6
Cn1c(SCC(=O)Nc2ccccc2)nnc1-c1ccccc1F	-18	.	-1
C[C@@H]1CN([C@H](C)CO)C(=O)Cc2cc(NC(=O)NC3CCCCC3)ccc2O[C@@H]1CN(C)Cc1ccc(C(F)(F)F)cc1	5	1	109*
Cc1ccc(C)c(Cn2c(CCCO)nc3ccccc32)c1	-3	.	35
O=C(Nc1scc(-c2ccccc2)c1C(=O)NCc1ccco1)c1ccccc1	-82	.	18
C[C@H]1CN([C@@H](C)CO)C(=O)Cc2cc(NC(=O)Nc3ccc4c(c3)OCO4)ccc2O[C@@H]1CN(C)Cc1ccc(C(=O)Nc2ccccc2N)cc1	-41	.	-9
O=C(CSc1nnc(Nc2ccccc2)n1-c1ccccc1)Nc1ccc2c(c1)COC2=O	-3	.	-21

Assay outcomes (PubChem BioAssay)
